These results are taken from the supplement of paper PMC9254222.

The experiment relates to HEK293T (UBE3A T485A transfected, BAR Wnt reporter). As to the kind of experiment: Renilla luciferase signal (cell health) relative to plate median (fold (linear ratio)); higher = higher Renilla signal. The settings on record: 24 h. Put shortly:
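HEK293T cells carrying a transfected BAR firefly luciferase Wnt reporter, TK-Renilla and an expression plasmid were exposed to chemicals at 0.01–100 uM for 24 h, with dosing four hours after transfection. Readout used Dual-Glo luciferase. The firefly/Renilla ratio defined Wnt activity and raw Renilla defined cell health, each median-centred per plate. Figures are means of four biological replicates.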

In all, about 1,100 compounds were measured (“Renilla luciferase signal (cell health) relative to plate median”: median about 0.97, highest 2% from about 1.6 on). The entries come from a sample that favours the highest values as a whole.

With `CC(=O)Nc1ccc(O)cc1` [Acetaminophen], the Renilla luciferase signal reads like this: (concentration: 0.1 uM) 0.68; (concentration: 1 uM) 0.735; (concentration: 10 uM) 0.812; (concentration: 100 uM) 1.3.
As for `Cn1c(=O)c2c(ncn2C)n(C)c1=O` [Caffeine], the Renilla luciferase signal was found to be 1.18 (concentration: 0.01 uM); 0.946 (concentration: 0.1 uM); 0.966 (concentration: 1 uM); 0.989 (concentration: 10 uM); 1.67 (concentration: 100 uM).
As to `c1ccc2occc2c1` [2,3-Benzofuran], the Renilla luciferase signal (concentration: 0.1 uM) came out at 0.785, the Renilla luciferase signal (concentration: 1 uM) was 0.78, the Renilla luciferase signal (concentration: 10 uM) stood at 0.808 and the Renilla luciferase signal (concentration: 100 uM) came out at 1.07.
On the same counts, the results for `CCCCCC(=O)O` [Hexanoic acid] are 1.26, 1.16, 1.24 and 1.41.
With `CC(=O)OC1CC(C)OC(C)O1` (configuration not stated) [Dimethoxane], the Renilla luciferase signal amounted to 1.23 (concentration: 0.1 uM), 1.1 (concentration: 1 uM), 1.26 (concentration: 10 uM) and 1.63 (concentration: 100 uM).
The like results for `C[C@]12C[C@H](O)[C@H]3[C@@H](CCC4=CC(=O)CC[C@@]43C)[C@@H]1CC[C@@H]2C(=O)CO` [Corticosterone] were, in that order, 0.641, 0.712, 0.847 and 0.636.
For the compound `CC(C)(O)c1ccc(CNC(=O)c2cccnc2Oc2ccc3nonc3c2)cc1`, the Renilla luciferase signal amounted to 0.961 (concentration: 0.1 uM), 0.975 (concentration: 1 uM), 0.999 (concentration: 10 uM) and 0.124 (concentration: 100 uM).
The like results for `O=C(O)c1cccc(N(Cc2cccnc2)c2ccc(OC(F)F)c(OC(F)F)c2)c1` were, in that order, 1.15, 1.14, 1.24 and 0.322.
Regarding `CCN(Cc1c(F)cccc1Cl)c1c([N+](=O)[O-])cc(C(F)(F)F)cc1[N+](=O)[O-]` [Flumetralin], the Renilla luciferase signal came out at 1.1 (concentration: 0.01 uM); 0.795 (concentration: 0.1 uM); 0.84 (concentration: 1 uM); 1 (concentration: 10 uM); 0.766 (concentration: 100 uM).
On the same counts, the results for `CSC(=O)c1cccc2nnsc12` [Acibenzolar-S-methyl] are 0.985, 1.18, 1.05, 1.07 and 1.8.
Take `CCOC(=O)C(C)(C)Oc1ccc(Cl)cc1` [Clofibrate]: the Renilla luciferase signal by setting is: (concentration: 0.1 uM) 0.962; (concentration: 1 uM) 1.02; (concentration: 10 uM) 1.17; (concentration: 100 uM) 1.38.
Consider `CNCc1cc(F)ccc1Oc1ccc(Cl)c(Cl)c1`, for which the Renilla luciferase signal was 0.817 (concentration: 0.1 uM), 0.874 (concentration: 1 uM), 0.723 (concentration: 10 uM) and 0.0625 (concentration: 100 uM).
On the same counts, the results for `Cc1cc(NC(=O)C(=O)O)cc(C)c1Oc1ccc(O)c2c1CCC2` are 1.12, 1.12, 0.767 and 1.03.
The like results for `O=C(O)Cc1cc(I)c(Oc2ccc(O)c(I)c2)c(I)c1` [Tiratricol] were, in that order, 0.92, 1.07, 0.852 and 0.382.
On the same counts, the results for `CN(C)CCCN1c2ccccc2Sc2ccc(Cl)cc21.Cl` [Chlorpromazine hydrochloride] are 1.17, 1.23, 1.24 and 0.575.
For `CCNc1ccccc1` [N-Ethylaniline], the Renilla luciferase signal runs as follows: (concentration: 0.1 uM) 1.01; (concentration: 1 uM) 0.97; (concentration: 10 uM) 1.08; (concentration: 100 uM) 1.17.
